Test results published in paper PMC7862700, “An all-to-all approach to the identification of sequence-specific readers for epigenetic DNA modifications on cytosine”.

Tests used:
Test in all cases: DAPPL (digital affinity profiling via proximity ligation, sequencing); 10 mM Tris-HCl pH 7.5, 50 mM NaCl, 1 mM DTT, 4% glycerol, room temperature, 30 min; GST-TFs on glutathione beads, 16-mer random dsDNA library, 0.1% formaldehyde crosslink after washing; high values mean tight binding
Conditions in all cases: protein: recombinant; tags: N-terminal GST; dsDNA, one strand shown
FLI1 = target: T1, FLI1 (Homo sapiens, UniProt Q01543 1-452)
T1 sequence: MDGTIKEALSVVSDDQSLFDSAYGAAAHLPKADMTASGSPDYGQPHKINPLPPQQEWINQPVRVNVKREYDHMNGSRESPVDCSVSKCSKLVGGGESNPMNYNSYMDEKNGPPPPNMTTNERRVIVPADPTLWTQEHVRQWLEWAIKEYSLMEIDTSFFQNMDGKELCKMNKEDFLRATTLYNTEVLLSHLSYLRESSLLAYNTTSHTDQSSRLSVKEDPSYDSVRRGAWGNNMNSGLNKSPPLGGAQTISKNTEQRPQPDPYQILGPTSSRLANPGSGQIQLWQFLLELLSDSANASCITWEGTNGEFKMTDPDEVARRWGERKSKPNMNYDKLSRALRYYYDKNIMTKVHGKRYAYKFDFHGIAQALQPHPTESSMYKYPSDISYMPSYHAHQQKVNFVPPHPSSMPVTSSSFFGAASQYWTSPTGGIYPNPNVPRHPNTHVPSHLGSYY
Outline: (§1)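 Pools were built from human transcription factors expressed in yeast as GST fusions, captured on glutathione beads and DNA-barcoded, along with a tag-only sample. Incubation with 200 nmole of a 16-mer random double-stranded DNA library lasted 30 min at room temperature in Tris/NaCl/DTT/glycerol buffer, and was followed by washing, 0.1% formaldehyde crosslinking, proximity ligation, PCR amplification and Illumina NextSeq500 sequencing. Binding signal is the quotient of each hexamer's read frequency for a factor and its frequency for the tag-only sample.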

ELK1 = target: T2, ELK1 (Homo sapiens, UniProt P19419 1-428)
T2 sequence: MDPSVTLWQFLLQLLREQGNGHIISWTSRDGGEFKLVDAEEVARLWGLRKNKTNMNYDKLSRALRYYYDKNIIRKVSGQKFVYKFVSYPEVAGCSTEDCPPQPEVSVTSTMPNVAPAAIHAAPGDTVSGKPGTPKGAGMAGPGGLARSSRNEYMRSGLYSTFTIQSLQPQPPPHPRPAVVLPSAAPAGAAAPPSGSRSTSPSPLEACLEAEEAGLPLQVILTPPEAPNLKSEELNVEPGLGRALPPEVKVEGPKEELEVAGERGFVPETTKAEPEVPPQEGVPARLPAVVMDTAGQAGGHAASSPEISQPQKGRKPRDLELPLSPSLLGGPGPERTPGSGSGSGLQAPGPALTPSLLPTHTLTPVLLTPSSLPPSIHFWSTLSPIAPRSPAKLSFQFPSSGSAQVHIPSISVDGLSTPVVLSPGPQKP
Outline: as §1

GABPA = target: T3, GABPA (Homo sapiens, UniProt Q06546 1-454)
T3 sequence: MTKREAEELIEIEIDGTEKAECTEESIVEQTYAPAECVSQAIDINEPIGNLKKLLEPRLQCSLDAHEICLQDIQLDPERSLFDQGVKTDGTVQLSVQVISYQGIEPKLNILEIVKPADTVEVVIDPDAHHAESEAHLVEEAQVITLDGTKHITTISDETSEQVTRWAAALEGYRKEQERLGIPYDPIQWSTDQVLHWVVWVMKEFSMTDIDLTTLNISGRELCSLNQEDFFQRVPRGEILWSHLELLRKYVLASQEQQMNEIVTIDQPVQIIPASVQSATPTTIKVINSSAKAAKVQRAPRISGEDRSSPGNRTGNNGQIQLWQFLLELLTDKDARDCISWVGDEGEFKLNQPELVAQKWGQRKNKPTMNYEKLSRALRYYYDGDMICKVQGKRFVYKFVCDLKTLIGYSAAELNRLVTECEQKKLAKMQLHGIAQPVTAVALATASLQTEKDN
Outline: as §1

ERG = target: T4, ERG (Homo sapiens, UniProt P11308 1-479)
T4 sequence: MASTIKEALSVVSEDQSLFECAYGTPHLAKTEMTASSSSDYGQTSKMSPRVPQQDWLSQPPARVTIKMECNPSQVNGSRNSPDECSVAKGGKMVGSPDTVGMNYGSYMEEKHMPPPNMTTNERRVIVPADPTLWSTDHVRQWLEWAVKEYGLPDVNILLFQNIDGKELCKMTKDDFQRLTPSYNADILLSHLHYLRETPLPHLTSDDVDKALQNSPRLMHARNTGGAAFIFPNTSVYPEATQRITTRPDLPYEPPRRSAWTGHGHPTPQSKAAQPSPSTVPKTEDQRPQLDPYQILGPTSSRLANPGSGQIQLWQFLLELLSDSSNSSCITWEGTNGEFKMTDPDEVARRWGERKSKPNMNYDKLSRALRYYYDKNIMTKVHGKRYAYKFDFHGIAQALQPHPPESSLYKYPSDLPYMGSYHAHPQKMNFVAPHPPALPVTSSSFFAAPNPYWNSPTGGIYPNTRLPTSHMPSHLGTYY
Outline: as §1

ELF1 = ELF1 (Homo sapiens, UniProt P32519 1-619)
Outline: as §1

EHF = target: T5, EHF (Homo sapiens, UniProt Q9NZC4 1-300)
T5 sequence: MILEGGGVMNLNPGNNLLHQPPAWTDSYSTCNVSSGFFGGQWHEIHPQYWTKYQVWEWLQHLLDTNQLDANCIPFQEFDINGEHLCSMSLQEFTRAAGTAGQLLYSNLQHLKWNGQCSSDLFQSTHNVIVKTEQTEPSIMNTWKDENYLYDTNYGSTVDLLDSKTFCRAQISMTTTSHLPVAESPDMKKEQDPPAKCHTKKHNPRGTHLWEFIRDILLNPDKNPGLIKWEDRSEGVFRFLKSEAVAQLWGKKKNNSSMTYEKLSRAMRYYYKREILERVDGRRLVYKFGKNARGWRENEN
Outline: as §1

SPI1 = SPI1 (Homo sapiens, UniProt P17947 1-270)
Outline: as §1

SPIB = SPIB (Homo sapiens, UniProt Q01892 1-262)
Outline: as §1

ELK3 = target: T6, ELK3 (Homo sapiens, UniProt P41970 1-407)
T6 sequence: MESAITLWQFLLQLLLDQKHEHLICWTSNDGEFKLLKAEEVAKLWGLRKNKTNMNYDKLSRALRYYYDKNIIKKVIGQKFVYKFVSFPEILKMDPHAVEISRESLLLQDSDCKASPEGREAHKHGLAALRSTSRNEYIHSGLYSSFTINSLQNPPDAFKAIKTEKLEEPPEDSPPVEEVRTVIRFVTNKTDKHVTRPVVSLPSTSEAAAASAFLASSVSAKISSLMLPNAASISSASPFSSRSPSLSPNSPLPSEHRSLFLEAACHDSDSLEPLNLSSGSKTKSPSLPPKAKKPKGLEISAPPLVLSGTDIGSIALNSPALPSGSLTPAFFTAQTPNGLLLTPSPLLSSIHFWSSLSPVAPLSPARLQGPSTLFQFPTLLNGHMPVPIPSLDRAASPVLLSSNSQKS
Outline: as §1

Sequence of ELF1 (P32519 whole entry): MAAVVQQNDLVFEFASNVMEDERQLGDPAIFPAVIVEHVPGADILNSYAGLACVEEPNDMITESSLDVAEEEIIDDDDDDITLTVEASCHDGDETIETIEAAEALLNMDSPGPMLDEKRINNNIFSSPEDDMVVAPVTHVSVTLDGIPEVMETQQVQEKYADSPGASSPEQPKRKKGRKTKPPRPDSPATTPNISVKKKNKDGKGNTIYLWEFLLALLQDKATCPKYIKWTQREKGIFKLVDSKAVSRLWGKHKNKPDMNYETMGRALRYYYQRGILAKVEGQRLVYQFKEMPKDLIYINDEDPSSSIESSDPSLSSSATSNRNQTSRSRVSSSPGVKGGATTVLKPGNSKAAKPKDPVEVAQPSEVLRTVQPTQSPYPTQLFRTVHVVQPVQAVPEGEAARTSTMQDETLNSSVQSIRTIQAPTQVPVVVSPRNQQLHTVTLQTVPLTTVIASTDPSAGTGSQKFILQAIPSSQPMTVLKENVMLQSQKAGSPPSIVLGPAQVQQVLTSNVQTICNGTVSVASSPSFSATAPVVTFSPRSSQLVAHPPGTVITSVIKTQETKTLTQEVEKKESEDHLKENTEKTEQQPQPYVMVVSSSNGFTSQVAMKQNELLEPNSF
Sequence of SPIB (Q01892 whole entry): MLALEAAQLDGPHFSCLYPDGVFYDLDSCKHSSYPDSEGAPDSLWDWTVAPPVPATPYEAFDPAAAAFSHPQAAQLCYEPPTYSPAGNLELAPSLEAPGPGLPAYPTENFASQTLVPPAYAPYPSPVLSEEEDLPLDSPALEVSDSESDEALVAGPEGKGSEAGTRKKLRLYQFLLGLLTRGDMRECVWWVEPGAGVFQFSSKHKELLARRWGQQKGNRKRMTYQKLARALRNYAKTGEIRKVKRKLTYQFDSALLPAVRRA

Sequence: GTATCT
- binding signal (FLI1): 1.23 fold enrichment (6-mer frequency, TF over GST control)
- binding signal (ELK1): 1.19 fold enrichment (6-mer frequency, TF over GST control)
- binding signal (GABPA): 1.17 fold enrichment (6-mer frequency, TF over GST control)
- binding signal (ERG): 1.14 fold enrichment (6-mer frequency, TF over GST control)
- binding signal (ELF1): 1.18 fold enrichment (6-mer frequency, TF over GST control)
- binding signal (EHF): 1.09 fold enrichment (6-mer frequency, TF over GST control)
- binding signal (SPI1): 1.1 fold enrichment (6-mer frequency, TF over GST control)
- binding signal (SPIB): 1.25 fold enrichment (6-mer frequency, TF over GST control)
- binding signal (ELK3): 1.09 fold enrichment (6-mer frequency, TF over GST control)
